Measured values: PubChem BioAssay (Tox21)
Results filed as inconclusive are left out. Activity calls are given as the source filed them. The call rests on the fitted dose curve; in most records, active means well fitted curve in the direction sought with a large enough effect in the repeat runs; inconclusive means weak or mixed curves; inactive means no such curve, though single readings can be large; an effect the other way counts as inactive or inconclusive.

Key:
[1] = A CellTox Green Cytotoxicity Assay to monitor cytotoxicity in HEK293 cells - 40 hour (AID 1224871); further: nearly all actives have a fitted effect of over 45% in size
Summary of the method: (§1)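 Cytotoxicity was tracked continuously in HEK293 cells by a DNA-binding dye excluded from viable cells. Compounds were transferred in DMSO 5 h after seeding; fluorescence was recorded at intervals up to 40 h.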

[2] = qHTS RealTime-Glo MT Cell Viability Assay in HEK293 cells - 16 hour (AID 1224872); further: nearly all actives have a fitted effect of over 50% in size; further: potency means the concentration at half of the fitted maximal effect
Summary of the method: (§2)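 Luminescence generated by NanoLuc from substrate produced by living HEK293 cells served as the viability signal. Each value reflects the reading at its stated time point during continuous 40 h compound exposure at 37 C.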

[3] = A CellTox Green Cytotoxicity Assay to monitor cytotoxicity in HEK293 cells - 24 hour (AID 1224875); further: series mostly up to about 77 µM; nearly all actives have a fitted effect of over 45% in size
Summary of the method: as §1

[4] = A CellTox Green Cytotoxicity Assay to monitor cytotoxicity in HepG2 cells - 16 hour (AID 1224876); further: nearly all actives have a fitted effect of over 45% in size
Summary of the method: (§3)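 Real-time, homogeneous cytotoxicity readout: dead-cell DNA staining by CellTox Green in HepG2 monolayers, fluorescence measured at timed intervals up to 40 h of continuous compound exposure.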

[5] = qHTS RealTime-Glo MT Cell Viability Assay in HepG2 cells - 32 hour (AID 1224877); further: nearly all actives have a fitted effect of over 55% in size
Summary of the method: (§4)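 Tox21 10K library screened in qHTS format on HepG2 cells carrying RealTime-Glo reagents. Compounds were added after a 5 h preincubation, and the luminescent signal from continuous culture was measured repeatedly during 40 h treatment.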

[6] = A CellTox Green Cytotoxicity Assay to monitor cytotoxicity in HepG2 cells - 24 hour (AID 1224878); further: nearly all actives have a fitted effect of over 45% in size
Summary of the method: as §3

[7] = A CellTox Green Cytotoxicity Assay to monitor cytotoxicity in HepG2 cells - 40 hour (AID 1224879); further: nearly all actives have a fitted effect of over 40% in size
Summary of the method: as §3

[8] = qHTS RealTime-Glo MT Cell Viability Assay in HEK293 cells - 0 hour (AID 1224880)
Summary of the method: (§5)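 Nonlytic bioluminescent viability monitoring. HEK293 at 600 cells/well with reagent; 5 h settle; compound transfer by pintool; plates held at 37 C and read at set time points.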

[9] = A CellTox Green Cytotoxicity Assay to monitor cytotoxicity in HEK293 cells - 32 hour (AID 1224881); further: nearly all actives have a fitted effect of over 40% in size
Summary of the method: as §1

[10] = A CellTox Green Cytotoxicity Assay to monitor cytotoxicity in HepG2 cells - 0 hour (AID 1224882); further: nearly all actives have a fitted effect of over 35% in size
Summary of the method: as §3

[11] = A CellTox Green Cytotoxicity Assay to monitor cytotoxicity in HepG2 cells - 32 hour (AID 1224883); further: nearly all actives have a fitted effect of over 50% in size
Summary of the method: as §3

[12] = A CellTox Green Cytotoxicity Assay to monitor cytotoxicity in HEK293 cells - 8 hour (AID 1224884); further: nearly all actives have a fitted effect of over 35% in size
Summary of the method: as §1

[13] = qHTS RealTime-Glo MT Cell Viability Assay in HepG2 cells - 16 hour (AID 1224885); further: nearly all actives have a fitted effect of over 50% in size
Summary of the method: as §4

[14] = qHTS RealTime-Glo MT Cell Viability Assay in HEK293 cells - 24 hour (AID 1224886); further: nearly all actives have a fitted effect of over 50% in size; further: potency means the concentration at half of the fitted maximal effect
Summary of the method: as §2

[15] = qHTS RealTime-Glo MT Cell Viability Assay in HEK293 cells - 8 hour (AID 1224887)
Summary of the method: as §5

[16] = A CellTox Green Cytotoxicity Assay to monitor cytotoxicity in HEK293 cells - 16 hour (AID 1224888); further: nearly all actives have a fitted effect of over 35% in size
Summary of the method: as §1

[17] = qHTS RealTime-Glo MT Cell Viability Assay in HepG2 cells - 0 hour (AID 1224889); further: nearly all actives have a fitted effect of over 50% in size
Summary of the method: as §4

[18] = A CellTox Green Cytotoxicity Assay to monitor cytotoxicity in HepG2 cells - 8 hour (AID 1224890); further: nearly all actives have a fitted effect of over 45% in size
Summary of the method: as §3

[19] = qHTS RealTime-Glo MT Cell Viability Assay in HEK293 cells - 40 hour (AID 1224874); conditions: RealTime-Glo luminescence; max response: active compounds read low; further: nearly all actives have a fitted effect of over 50% in size; further: potency means the concentration at half of the fitted maximal effect
Summary of the method: as §5

[20] = qHTS RealTime-Glo MT Cell Viability Assay in HepG2 cells - 8 hour (AID 1224873); further: nearly all actives have a fitted effect of over 55% in size
Summary of the method: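 HepG2 cells mixed with RealTime-Glo MT reagents (NanoLuc plus cell-permeant prosubstrate) were seeded at 600 cells/well, incubated 5 h at 37 C/5% CO2, then pinned with compounds in DMSO; nonlytic luminescence tracked viability during 40 h treatment.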
On the % scale 0 is the no-effect control and ±100 the full control effect.

Cc1nc(N)nc(N)n1
inactive: Potency [1] | Potency [2] | Potency [3] | Potency [4] | Potency [5] | Potency [6] | Potency [7] | outcome [8] | Potency [9] | outcome [10] | Potency [11] | Potency [12] | Potency [13] | Potency [14] | Potency [15] | Potency [16] | Potency [17] | Potency [18]

CCCSP(=S)(OCC)Oc1ccc(Cl)cc1Cl (configuration not stated)
inactive: Potency [1] | Potency [2] | max response [19] 1.03% | Potency [3] | Potency [4] | Potency [6] | Potency [7] | outcome [8] | Potency [9] | outcome [10] | Potency [11] | Potency [12] | Potency [13] | Potency [14] | Potency [15] | Potency [16] | Potency [17] | Potency [18]

N#Cc1c(Cl)cccc1Cl
inactive: Potency [1] | Potency [2] | Potency [3] | Potency [4] | Potency [5] | Potency [6] | Potency [7] | outcome [8] | Potency [9] | Potency [11] | Potency [12] | Potency [13] | Potency [14] | Potency [15] | Potency [16] | Potency [18]

COc1cc(OC)nc(NC(=O)NS(=O)(=O)c2ncccc2C(=O)N(C)C)n1
inactive: Potency [1] | Potency [2] | Potency [3] | Potency [4] | Potency [5] | Potency [6] | Potency [7] | outcome [8] | Potency [9] | Potency [11] | Potency [13] | Potency [14] | Potency [15] | Potency [16] | Potency [17] | Potency [18]

Cc1nnc2n1-c1sc(CCC(=O)N3CCOCC3)cc1C(c1ccccc1Cl)=NC2
inactive: Potency [1] | Potency [20] | max response [19] -16.7% | Potency [3] | Potency [4] | Potency [5] | Potency [6] | Potency [7] | outcome [8] | Potency [9] | Potency [11] | Potency [13] | Potency [14] | Potency [15] | Potency [16] | Potency [17] | Potency [18]

CNC(=O)Oc1ccc(N(C)C)c(C)c1
inactive: Potency [1] | Potency [2] | max response [19] -14.9% | Potency [3] | Potency [4] | Potency [5] | Potency [6] | Potency [7] | outcome [8] | Potency [9] | Potency [11] | Potency [12] | Potency [13] | Potency [14] | Potency [15] | Potency [16] | Potency [17] | Potency [18]

CC(C)(C)C(=O)C(Oc1ccc(Cl)cc1)n1cncn1 (configuration not stated)
inactive: Potency [1] | Potency [20] | Potency [3] | Potency [4] | Potency [5] | Potency [6] | Potency [7] | outcome [8] | Potency [9] | outcome [10] | Potency [11] | Potency [12] | Potency [13] | Potency [15] | Potency [16] | Potency [17] | Potency [18]

N#CC(O)c1ccccc1 (configuration not stated)
inactive: Potency [1] | Potency [20] | max response [19] 19.9% | Potency [3] | Potency [4] | Potency [6] | Potency [7] | outcome [8] | Potency [9] | outcome [10] | Potency [11] | Potency [13] | Potency [14] | Potency [15] | Potency [16]

Cc1cc(C)nc(Nc2ccccc2)n1
inactive: Potency [1] | Potency [2] | max response [19] -2.72% | Potency [3] | Potency [4] | Potency [6] | Potency [7] | outcome [8] | Potency [9] | outcome [10] | Potency [11] | Potency [13] | Potency [14] | Potency [15] | Potency [18]

NC(=O)O
inactive: Potency [2] | Potency [20] | max response [19] 3.48% | Potency [3] | Potency [4] | Potency [5] | Potency [6] | Potency [7] | outcome [8] | Potency [9] | Potency [11] | Potency [12] | Potency [13] | Potency [14] | Potency [15] | Potency [16] | Potency [17]

O=S(=O)(O)C(F)(F)C(F)(F)C(F)(F)C(F)(F)C(F)(F)C(F)(F)F
inactive: Potency [1] | Potency [20] | Potency [3] | Potency [4] | Potency [5] | Potency [6] | Potency [7] | outcome [8] | Potency [9] | outcome [10] | Potency [11] | Potency [13] | Potency [14] | Potency [15] | Potency [16] | Potency [17] | Potency [18]

[As]#[In]
inactive: Potency [1] | Potency [20] | Potency [3] | Potency [4] | Potency [5] | outcome [8] | Potency [9] | outcome [10] | Potency [12] | Potency [13] | Potency [15] | Potency [17] | Potency [18]

O=[N+]([O-])c1cccc2cccnc12
inactive: Potency [1] | Potency [3] | Potency [4] | Potency [5] | Potency [6] | Potency [7] | outcome [8] | Potency [9] | outcome [10] | Potency [11] | Potency [13] | Potency [14] | Potency [15] | Potency [16] | Potency [17] | Potency [18]

CC(C=O)Cc1ccc2c(c1)OCO2 (configuration not stated)
inactive: Potency [1] | max response [19] 0.337% | Potency [3] | Potency [4] | Potency [5] | Potency [6] | Potency [7] | outcome [8] | Potency [9] | outcome [10] | Potency [11] | Potency [13] | Potency [14] | Potency [15] | Potency [16] | Potency [18]

CCC(C)(C)c1cc(-n2nc3ccccc3n2)c(O)c(C(C)(C)CC)c1
active: Potency [2] 24.9 µM | Potency [19] 22.2 µM | Potency [14] 24.9 µM
inactive: Potency [20] | Potency [3] | Potency [4] | Potency [5] | Potency [6] | Potency [7] | outcome [8] | Potency [9] | outcome [10] | Potency [11] | Potency [12] | Potency [13] | Potency [16] | Potency [17] | Potency [18]

CSc1nc(N=[N+]=[N-])nc(NC(C)C)n1
inactive: Potency [1] | Potency [20] | Potency [3] | Potency [4] | Potency [5] | Potency [6] | Potency [7] | outcome [8] | Potency [9] | outcome [10] | Potency [11] | Potency [12] | Potency [13] | Potency [16] | Potency [17]
